Measurements taken from ChEMBL document CHEMBL3988442, “University of Dundee, Small-Polar-MMV Screening Library” (2021).
For some of these results: Entries with a potency or affinity are not part of this list.

What was measured:
Parameters in all cases: scale not given: direction of the effect not stated beside the values
[1] = biological target: Protein translocase subunit SecA (Escherichia coli (strain K12)) (UniProt P10408); experiment: Assay to Identify E. coli SecA ATPase Inhibitors; assay type: functional; conditions: 30 µM
Chain of Protein translocase subunit SecA (Escherichia coli (strain K12)) (P10408 whole entry): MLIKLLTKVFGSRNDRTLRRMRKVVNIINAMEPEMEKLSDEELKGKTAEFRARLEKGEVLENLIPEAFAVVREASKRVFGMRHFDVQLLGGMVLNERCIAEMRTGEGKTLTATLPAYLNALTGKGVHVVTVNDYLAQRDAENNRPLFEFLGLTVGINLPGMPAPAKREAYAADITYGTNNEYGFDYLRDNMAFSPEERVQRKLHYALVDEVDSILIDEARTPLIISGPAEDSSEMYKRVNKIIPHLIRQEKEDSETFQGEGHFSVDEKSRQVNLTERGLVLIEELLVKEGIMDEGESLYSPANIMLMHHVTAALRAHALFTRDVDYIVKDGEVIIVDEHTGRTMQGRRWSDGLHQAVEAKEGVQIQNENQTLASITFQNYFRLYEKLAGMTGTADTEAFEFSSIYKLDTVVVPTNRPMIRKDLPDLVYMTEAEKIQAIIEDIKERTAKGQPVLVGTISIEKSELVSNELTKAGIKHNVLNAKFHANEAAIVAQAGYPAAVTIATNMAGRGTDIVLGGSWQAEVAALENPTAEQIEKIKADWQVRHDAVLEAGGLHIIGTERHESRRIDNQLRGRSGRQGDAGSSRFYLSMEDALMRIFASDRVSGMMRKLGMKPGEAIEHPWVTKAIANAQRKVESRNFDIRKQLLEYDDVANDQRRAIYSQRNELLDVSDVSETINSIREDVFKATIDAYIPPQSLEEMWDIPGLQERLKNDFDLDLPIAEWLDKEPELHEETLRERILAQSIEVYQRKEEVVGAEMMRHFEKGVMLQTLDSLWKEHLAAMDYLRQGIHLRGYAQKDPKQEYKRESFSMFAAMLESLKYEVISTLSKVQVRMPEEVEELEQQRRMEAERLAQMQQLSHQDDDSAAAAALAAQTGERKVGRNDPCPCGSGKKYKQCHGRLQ

[2] = biological target: T1, Ubiquitin-activating enzyme e1, putative (Leishmania donovani (strain BPK282A1)) (UniProt E9BSI1); experiment: Leishmania donovani Ubiquitin Activating Enzyme (LdE1); assay type: functional; conditions: 30 µM
T1 sequence (whole entry): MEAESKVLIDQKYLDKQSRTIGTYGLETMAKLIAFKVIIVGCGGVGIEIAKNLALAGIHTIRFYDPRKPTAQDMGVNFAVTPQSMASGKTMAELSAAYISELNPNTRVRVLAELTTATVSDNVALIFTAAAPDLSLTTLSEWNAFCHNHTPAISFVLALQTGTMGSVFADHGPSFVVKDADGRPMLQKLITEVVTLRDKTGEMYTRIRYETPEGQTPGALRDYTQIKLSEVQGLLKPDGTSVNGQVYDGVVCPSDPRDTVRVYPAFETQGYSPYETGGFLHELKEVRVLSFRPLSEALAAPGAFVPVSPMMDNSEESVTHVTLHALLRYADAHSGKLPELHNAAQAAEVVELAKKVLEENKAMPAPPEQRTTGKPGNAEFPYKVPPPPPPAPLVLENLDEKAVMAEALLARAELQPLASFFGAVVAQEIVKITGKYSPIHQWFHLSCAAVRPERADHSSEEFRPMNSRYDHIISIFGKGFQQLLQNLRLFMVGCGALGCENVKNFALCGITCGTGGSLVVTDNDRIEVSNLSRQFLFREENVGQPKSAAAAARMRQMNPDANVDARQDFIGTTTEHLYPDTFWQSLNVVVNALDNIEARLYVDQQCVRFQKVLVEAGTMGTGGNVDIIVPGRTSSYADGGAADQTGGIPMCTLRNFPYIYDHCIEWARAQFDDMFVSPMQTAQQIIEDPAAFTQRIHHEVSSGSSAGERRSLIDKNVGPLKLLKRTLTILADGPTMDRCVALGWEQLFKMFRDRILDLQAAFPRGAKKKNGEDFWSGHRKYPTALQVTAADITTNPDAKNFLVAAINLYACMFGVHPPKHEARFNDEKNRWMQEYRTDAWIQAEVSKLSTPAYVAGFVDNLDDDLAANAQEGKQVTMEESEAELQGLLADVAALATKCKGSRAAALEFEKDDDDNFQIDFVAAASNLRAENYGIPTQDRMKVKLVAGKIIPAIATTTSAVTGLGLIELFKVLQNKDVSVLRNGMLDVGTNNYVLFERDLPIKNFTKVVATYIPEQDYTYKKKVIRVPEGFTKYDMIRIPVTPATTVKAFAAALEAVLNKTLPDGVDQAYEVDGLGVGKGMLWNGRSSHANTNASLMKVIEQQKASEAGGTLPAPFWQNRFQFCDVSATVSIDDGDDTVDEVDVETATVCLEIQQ

[3] = biological target: AMP-activated protein kinase, AMPK (Homo sapiens) (UniProt P54646+O43741+P54619+Q9UGJ0+Q9Y478+Q13131+Q9UGI9); experiment: AMP-dependent Kinase enzyme assay. An in vitro enzyme assay that detects ADP turnover that is directly proportional to AMPK activity. This uses naive AMPK that is activated during the assay with MK-8722; assay type: functional; conditions: 30 µM
[4] = biological target: Sialic acid-binding Ig-like lectin 9 (Homo sapiens) (UniProt Q9Y336); experiment: Hs-Siglec9 ALPHAscreen SOP 20170721; conditions: 10 µM
Chain of Sialic acid-binding Ig-like lectin 9 (Homo sapiens) (Q9Y336 whole entry): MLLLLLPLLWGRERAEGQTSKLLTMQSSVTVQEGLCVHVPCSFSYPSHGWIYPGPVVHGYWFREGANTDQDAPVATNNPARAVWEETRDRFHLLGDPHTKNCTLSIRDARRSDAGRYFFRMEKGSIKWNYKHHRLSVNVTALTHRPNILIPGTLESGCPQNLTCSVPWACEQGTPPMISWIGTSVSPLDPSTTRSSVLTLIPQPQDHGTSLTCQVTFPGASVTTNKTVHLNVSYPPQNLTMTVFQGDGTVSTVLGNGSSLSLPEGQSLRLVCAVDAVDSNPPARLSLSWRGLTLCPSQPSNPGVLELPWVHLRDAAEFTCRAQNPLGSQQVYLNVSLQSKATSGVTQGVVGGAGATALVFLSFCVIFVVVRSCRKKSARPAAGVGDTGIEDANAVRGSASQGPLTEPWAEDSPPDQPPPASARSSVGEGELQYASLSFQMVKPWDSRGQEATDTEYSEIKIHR

Trypanosoma cruzi = experiment: Trypanosoma cruzi phosphomannomutase and mannose-1-phosphate guanylyltransferase assay; assay type: functional; conditions: 10 µM
[5] = biological target: T2, Arginase-2, mitochondrial (Homo sapiens) (UniProt P78540); experiment: in vitro enzyme assay to detect the production of urea directly proportional to the activity of Arginase II; assay type: functional; conditions: 33.3 µM; note: in the data most compounds retested in dose-response had high values
T2 sequence (whole entry): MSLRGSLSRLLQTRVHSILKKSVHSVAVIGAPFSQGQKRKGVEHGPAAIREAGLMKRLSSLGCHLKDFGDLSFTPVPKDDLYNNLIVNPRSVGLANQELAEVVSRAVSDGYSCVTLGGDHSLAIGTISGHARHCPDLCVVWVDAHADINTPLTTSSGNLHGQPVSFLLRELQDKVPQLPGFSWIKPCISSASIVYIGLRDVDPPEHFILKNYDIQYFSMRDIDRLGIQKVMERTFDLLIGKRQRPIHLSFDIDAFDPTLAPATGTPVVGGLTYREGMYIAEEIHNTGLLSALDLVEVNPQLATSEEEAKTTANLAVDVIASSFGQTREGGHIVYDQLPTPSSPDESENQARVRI

[6] = biological target: T3, Proteasome subunit beta (Trypanosoma cruzi) (UniProt O96673); experiment: Trypanosoma cruzi proteasome chymotrypsin-like activity (TcProtChymo) assay.; note: in the data most compounds retested in dose-response had high values; assay type: functional; conditions: 9.37 µM
T3 sequence (whole entry): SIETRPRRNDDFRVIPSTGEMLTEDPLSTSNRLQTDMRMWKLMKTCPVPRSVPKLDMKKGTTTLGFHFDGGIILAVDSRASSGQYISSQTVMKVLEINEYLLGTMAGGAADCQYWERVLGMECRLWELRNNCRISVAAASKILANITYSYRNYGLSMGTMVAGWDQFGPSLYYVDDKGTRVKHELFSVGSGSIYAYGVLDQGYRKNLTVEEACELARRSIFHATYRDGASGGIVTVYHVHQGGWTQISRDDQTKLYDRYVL

Homo sapiens = organism: Homo sapiens; experiment: To identify inhibition of the IFN signalling (Jak-Stat) pathway via expression of an eGFP reporter gene under the control of an IFN-stimulated response element (ISRE) containing MxA promoter.; assay type: functional; conditions: 30 µM
[7] = biological target: T4, Tyrosyl-tRNA synthetase, putative (Trypanosoma cruzi (strain CL Brener)) (UniProt Q4DSP6); experiment: Trypanosoma cruzi tyrosyl tRNA synthetase (TcYRS) _High Tyrosine SOP; assay type: functional; conditions: 30 µM; note: in the data most compounds retested in dose-response had high values
T4 sequence (whole entry): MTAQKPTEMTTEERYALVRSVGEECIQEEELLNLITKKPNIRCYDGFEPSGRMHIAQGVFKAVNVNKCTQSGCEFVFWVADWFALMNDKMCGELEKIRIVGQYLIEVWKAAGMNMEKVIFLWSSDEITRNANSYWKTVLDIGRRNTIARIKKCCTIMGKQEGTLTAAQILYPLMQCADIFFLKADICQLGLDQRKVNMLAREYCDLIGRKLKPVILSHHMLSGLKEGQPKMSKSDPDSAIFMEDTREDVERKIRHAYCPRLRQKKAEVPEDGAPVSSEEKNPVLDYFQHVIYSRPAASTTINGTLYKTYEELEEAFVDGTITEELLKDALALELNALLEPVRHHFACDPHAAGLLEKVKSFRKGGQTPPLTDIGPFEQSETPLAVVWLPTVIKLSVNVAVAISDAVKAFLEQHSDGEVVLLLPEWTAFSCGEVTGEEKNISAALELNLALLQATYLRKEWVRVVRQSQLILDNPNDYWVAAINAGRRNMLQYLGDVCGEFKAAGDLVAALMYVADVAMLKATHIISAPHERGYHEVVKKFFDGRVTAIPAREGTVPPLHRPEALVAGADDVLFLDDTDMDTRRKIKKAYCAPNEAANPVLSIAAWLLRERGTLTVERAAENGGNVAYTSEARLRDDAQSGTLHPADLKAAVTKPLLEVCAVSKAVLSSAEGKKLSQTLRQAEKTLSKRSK

[8] = biological target: T4, Tyrosyl-tRNA synthetase, putative (Trypanosoma cruzi (strain CL Brener)); experiment: Trypanosoma cruzi tyrosyl tRNA synthetase (TcYRS) SOP; assay type: functional; conditions: 30 µM
[9] = biological target: Chromo domain-containing protein 1 (Saccharomyces cerevisiae (strain ATCC 204508 / S288c) (Baker's yeast)) (UniProt P32657); experiment: ScCHD-1 Enzyme Inhibition Assay; assay type: functional; conditions: 30 µM; note: in the data most compounds retested in dose-response had high values
Chain of Chromo domain-containing protein 1 (Saccharomyces cerevisiae (strain ATCC 204508 / S288c) (Baker's yeast)) (P32657 whole entry, the tested form may be a part): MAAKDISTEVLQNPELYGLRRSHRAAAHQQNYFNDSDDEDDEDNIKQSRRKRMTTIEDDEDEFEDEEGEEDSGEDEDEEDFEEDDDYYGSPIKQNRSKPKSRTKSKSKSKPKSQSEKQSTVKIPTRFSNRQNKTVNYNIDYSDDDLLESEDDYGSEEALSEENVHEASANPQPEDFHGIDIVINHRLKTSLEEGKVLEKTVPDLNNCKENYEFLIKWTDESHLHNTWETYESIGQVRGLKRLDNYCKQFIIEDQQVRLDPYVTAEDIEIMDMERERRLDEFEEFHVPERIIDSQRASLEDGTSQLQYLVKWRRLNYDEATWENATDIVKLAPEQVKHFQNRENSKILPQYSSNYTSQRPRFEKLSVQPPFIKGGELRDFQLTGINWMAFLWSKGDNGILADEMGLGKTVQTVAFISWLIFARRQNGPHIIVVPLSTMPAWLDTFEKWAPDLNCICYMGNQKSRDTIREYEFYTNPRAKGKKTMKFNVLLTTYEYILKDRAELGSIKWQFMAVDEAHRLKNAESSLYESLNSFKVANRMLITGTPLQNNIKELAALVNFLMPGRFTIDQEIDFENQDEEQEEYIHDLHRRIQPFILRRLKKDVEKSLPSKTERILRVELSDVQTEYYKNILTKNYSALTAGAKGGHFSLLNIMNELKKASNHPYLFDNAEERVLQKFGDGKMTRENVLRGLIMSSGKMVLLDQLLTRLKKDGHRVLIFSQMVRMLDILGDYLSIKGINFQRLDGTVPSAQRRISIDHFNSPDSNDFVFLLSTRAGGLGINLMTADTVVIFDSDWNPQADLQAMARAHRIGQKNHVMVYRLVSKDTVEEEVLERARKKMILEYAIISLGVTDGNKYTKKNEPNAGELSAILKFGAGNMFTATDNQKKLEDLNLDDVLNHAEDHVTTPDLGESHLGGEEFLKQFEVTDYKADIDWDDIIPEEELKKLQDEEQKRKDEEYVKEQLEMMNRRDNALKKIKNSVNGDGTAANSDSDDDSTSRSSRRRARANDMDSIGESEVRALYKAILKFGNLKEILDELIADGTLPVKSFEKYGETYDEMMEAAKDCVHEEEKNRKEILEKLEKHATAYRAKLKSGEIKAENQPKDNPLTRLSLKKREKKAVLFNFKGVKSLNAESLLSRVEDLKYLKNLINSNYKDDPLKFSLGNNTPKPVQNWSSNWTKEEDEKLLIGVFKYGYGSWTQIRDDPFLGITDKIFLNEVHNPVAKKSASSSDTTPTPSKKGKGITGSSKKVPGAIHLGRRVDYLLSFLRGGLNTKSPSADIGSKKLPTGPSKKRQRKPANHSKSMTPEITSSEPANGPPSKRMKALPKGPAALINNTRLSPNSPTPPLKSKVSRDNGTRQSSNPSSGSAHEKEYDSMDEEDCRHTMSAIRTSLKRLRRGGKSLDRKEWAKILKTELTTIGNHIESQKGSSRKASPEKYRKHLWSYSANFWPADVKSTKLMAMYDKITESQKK

Structure (SMILES) | Percent Effect [1] [%] | Percent Effect [2] [%] | Percent Effect [3] [%] | Percent Effect [4] [%] | Percent Effect (Trypanosoma cruzi) [%] | Percent Effect [5] [%] | Percent Effect [6] [%] | Percent Effect (Homo sapiens) [%] | Percent Effect [7] [%] | Percent Effect [8] [%] | Percent Effect [9] [%]
COc1ccc(C2CC(=O)Oc3cc(C)[nH]c(=O)c32)cc1 (stereo unspecified) | -5.52 | 6.67 | 5.42 | 2.83 | 4.13 | -0.528 | 11.1 | 3.33 | 2.12 | 5.13 | -1.69
COCCNC(=O)[C@H]1C[C@@H]2CCN(Cc3ccoc3)C[C@H]2O1 | -1.42 | 8.11 | 5.25 | -7.78 | -8.7 | 7.96 | 23.2 | 2.97 | 0 | 7.69 | -1.51
CCc1ccc(C(=O)N2CCC(c3nncn3CC)CC2)cc1 | -10 | 18.4 | -9.82 | -0.88 | 7.3 | -5.92 | 7.57 | 5.31 | 3.19 | 15.6 | -9.19
CC(C)C(NC(=O)NCCNc1ccccn1)c1cccs1 (stereo unspecified) | -6.06 | 18.2 | -14.7 | 6.36 | -0.187 | 4.98 | 10.8 | 8.29 | 9.71 | 26.8 | -7.99
c1nc2c(c(C3CC3)n1)CCN(CC1CCOC1)CC2 (stereo unspecified) | -4.07 | 8.11 | 3.6 | -7.53 | 8.31 | 3.5 | 20.7 | 7.05 | 5.41 | 15.4 | -0.123
Cc1ccc(CNC(=O)NCCCn2nc3ccccn3c2=O)s1 | -7.23 | 16.2 | -11 | 15.3 | 6.89 | -18.8 | 5.95 | 7.36 | 6.4 | -70.4 | -16.6
CC(C(=O)NCCCN1CCCCCC1=O)n1cncn1 (stereo unspecified) | -2.32 | 21.1 | -0.014 | -11.5 | -1.4 | -5.04 | 8.04 | 2.75 | 5.42 | 13.6 | -7.45
CCC(=O)NCCc1cc(N2CCN(C(C)=O)CC2)nc(C2CC2)n1 | -1.34 | 6.76 | 12.6 | -2.83 | -6.72 | 3.02 | 10.3 | 16.2 | 2.15 | 11.7 | 1.75
Cc1nnc(N2C[C@@H](OCCCn3cccn3)[C@H]3OCCC[C@H]32)s1 | -0.829 | 5.48 | -5.05 | 10.8 | 1.79 | -5.19 | 24.9 | -5.83 | 7.29 | 16.1 | -7.05
COc1ccc(CNCc2c(C)nn(C)c2N2CCOCC2)cc1 | -5.07 | 18.2 | -11.5 | 0.605 | 3.82 | 0.21 | 14.5 | -34.5 | 8.57 | 21.2 | -13
CN(C)CC1(O)CCN(S(=O)(=O)c2ccc(F)c(F)c2)C1 (stereo unspecified) | -6.44 | 23 | -0.681 | -1.29 | 5.34 | -3.48 | 20.9 | 1.49 | 3.23 | 6.49 | -21.7
